Screening data as filed in PubChem.
In the library only some 4.6% were active in any assay of this set; here they are far more common.
PfHsp90 set2 = growth inhibition of PfHsp90-expressing yeast, primary screen, antimalarial PfHsp90 inhibitor project, S. cerevisiae, BacTiter-Glo luminescence, single point, set 2 | BacTiter-Glo ATP, 48 h; yeast lacking PDR1 and PDR3 efflux regulators | inhibition, % at 9.4 µM | actives 0.32% (n = 310,000);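 active = every replicate shows inhibition above about 80%, whatever the replicate mean, limit read from the data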;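 also: 0% = DMSO neutral controls and 100% = 20 µM radicicol positive controls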
NLRP3 yeast inh = NALP3 inflammasome inhibitors in reconstituted yeast, primary screen, luminescence, uHTS | Yeast reconstituted NLRP3/ASC/caspase-1, beta-gal luminescence, 24 h | inhibition, % at 10 µM | actives 0.39% (n = 330,000) | AID 2825, 2010;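 active = inhibition of 50% or more; inactive = inhibition below 50%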;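 also: plate controls were induced DMSO wells for no effect and uninduced yeast grown without galactose for full effect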
TIM10 inh = growth inhibitors of isogenic TIM10 control yeast, primary screen, counter-screen for tim10-1 yeast inhibitor project, luminescence, uHTS | S. cerevisiae TIM10 strain growth, BacTiter-Glo luminescence, 24 h | inhibition, % at 10 µM | actives 1.4% (n = 330,000) | AID 463195, 2010;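 active = inhibition of 40% or more at the single tested concentration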;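 also: wild-type TIM10 isogenic control strain grown at permissive 25 °C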
tim10-1 inh = growth inhibitors of tim10-1 mutant yeast, primary screen, luminescence, uHTS; S. cerevisiae tim10-1 ts strain growth, BacTiter-Glo, 24 h; inhibition, % at 20 µM; actives 2.2% (n = 330,000);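 active = inhibition of at least 40%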;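 also: mutant grown at 25 °C; 0% = DMSO wells with yeast and 100% = wells holding no yeast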
tim23-1 inh = growth inhibitors of tim23-1 mutant yeast, primary screen, luminescence, uHTS | S. cerevisiae tim23-1 growth, BacTiter-Glo luminescence, 24 h | inhibition, % at 20 µM | actives 1.3% (n = 330,000);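 active = growth inhibition of the mutant yeast at or above 50%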;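 also: temperature-sensitive mutant grown at 25 °C; plate controls were DMSO-treated mutant yeast for no effect and medium wells lacking yeast for full effect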
SKKanGAS inh = S. pyogenes SKKanGAS growth inhibitors in kanamycin, primary screen, streptokinase expression inhibitor project, SKKanGAS strain, BacTiter-Glo luminescence. 6 h. inhibition, % at 7.5 µM. actives 1.3% (n = 300,000). AID 1662, 2009;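 active = mean replicate score, as percent of positive control median, at least 50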;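 also: strain carries kanamycin resistance gene driven by streptokinase promoter and grows in 40 µg/ml kanamycin; loss of luminescence reflects streptokinase promoter inhibition or plain growth inhibition; 0% = median of DMSO wells and 100% = positive control at its reference dose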
tim10-1 conf = growth inhibitors of tim10-1 mutant yeast, confirmation, single concentration, luminescence, S. cerevisiae; shares compounds with tim10-1 inh; S. cerevisiae tim10-1 ts strain growth, BacTiter-Glo, 24 h; inhibition, % at 20 µM; actives 56% (n = 7,400); AID 463213, 2010;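 active = inhibition of yeast growth at or above a set limit in either of two repeat tests at 20 µM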;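 also: tim10-1 mutant grown at permissive 25 °C to find synthetic lethal compounds; 0% = DMSO yeast wells and 100% = medium wells without yeast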
Starred values were filed as active, the others as inactive; · = not tested or not shown.

SMILES	PfHsp90 set2	NLRP3 yeast inh	TIM10 inh	tim10-1 inh	tim23-1 inh	SKKanGAS inh	tim10-1 conf
OCCc1ccc(-c2ccc(Cl)cc2)o1	-10	12	16	43*	23	-9	25
O=C(c1cc(-c2ccco2)nn1-c1cccc(Cl)c1)N1CCCCC1	-9	22	16	46*	41	6	27
Cc1cccc(NC(=S)N2CCN(C(=O)c3ccco3)CC2)c1	-10	19	10	7	-1	-3	·
CCOC(=O)c1cc(C)n(CCc2ccccc2)c1C	62	16	6	13	15	-1	·
FC(F)(F)c1cccc(N2CCN(c3ccc4nnc(-c5ccccc5)n4n3)CC2)c1	27	6	31	49*	20	-7	21
O=[N+]([O-])c1ccc(Cl)cc1Sc1cccc2cccnc12	22	12	10	10	0	7	·
CCc1ccc(N(CC(=O)Nc2ccccc2C(=O)N2CCCC2)S(C)(=O)=O)cc1	-4	0	-3	3	-6	-2	·
CCCOC(=O)c1ccc(Oc2c(-c3ccc(OCC)cc3O)n[nH]c2C)cc1	0	21	33	41*	25	62*	29
COc1ccccc1NC(CC(=O)c1ccccc1)C(=O)OCC(=O)c1ccc(F)cc1 (stereo not drawn)	0	-41	34	45*	33	-10	40*
Cc1[nH]c2ccccc2c1NC(=O)CN1CCN(c2cccc(C(F)(F)F)c2)CC1	9	10	21	25	6	·	·
CCCCc1ccc(NC(=S)N2CCN(C(=O)c3ccco3)CC2)cc1	16	17	25	43*	36	-3	24
C(=C\c1ccccn1)/c1ccccn1	5	4	-7	4	10	-3	·
Cc1ccc(S(=O)(=O)N2CCOCC2)cc1NC(=O)CSc1nnc(COc2ccccc2F)n1N	-7	·	·	·	·	·	·
Cc1cccc2sc(N(CCCN(C)C)C(=O)c3ccc(C(=O)c4ccccc4)cc3)nc12	-14	10	27	43*	3	8	7
CC(C)(C)c1ccc(-c2nc(N)nc(N)n2)cc1	·	19	16	8	11	-3	·
CCOP(=O)(OCC)/C(C#N)=C/c1ccc(-c2ccc(F)cc2F)o1	-6	-3	9	47*	34	3	32*
C=C(C)C1Cc2nc(N)nc(C)c2C1 (stereo not drawn)	-11	-1	4	3	-8	-3	·
O=C(CN1C(=O)CSc2ncccc21)Nc1ccccc1F	-17	11	3	2	-1	-2	·
CCCCNC(=S)N=Nc1c(O)[nH]c2ccccc12	-5	3	32	47*	44	-3	41*
COc1ccc(C(C(=O)NC2CCCC2)N(C(=O)c2ccoc2C)c2ccc(C)c(C)c2)cc1 (stereo not drawn)	25	-11	35	41*	24	-16	17
CCC(C)NC(=O)CSc1nnc(-c2cc(OC)c(OC)c(OC)c2)c(-c2cc(OC)c(OC)c(OC)c2)n1 (stereo not drawn)	21	7	-6	16	-10	3	·
N/C(CCS(=O)(=O)c1ccc(Cl)cc1)=N\OC(=O)c1ccc(Cl)cc1	8	11	24	20	15	-5	·
COc1ccc(Cl)cc1NC(=S)NCCc1ccc(F)cc1	-64	-61	33	51*	34	15	34*
O=C(Nc1nnc(C2CCCCC2)s1)c1ccco1	-28	13	24	45*	32	10	35*
COc1ccc(NC(=S)N(Cc2ccc(N(C)C)cc2)Cc2ccco2)cc1	-20	-1	37	36	37	-1	·
SMILES	PfHsp90 set2	NLRP3 yeast inh	TIM10 inh	tim10-1 inh	tim23-1 inh	SKKanGAS inh	tim10-1 conf
Cc1ccccc1NC(=O)C1CCN(C(=O)N2CCOc3ccccc32)CC1	4	3	-2	-1	1	-3	·
O=C(CCl)Nc1cccc(S(=O)(=O)N2CCCCCC2)c1	11	-7	20	41*	48	7	34*
O=C(/C=C/c1ccc(OC2CSC2)cc1)c1ccccc1	-50	40	23	44*	26	8	33*
CC(=O)N1N=C(c2ccco2)CC1c1cc2ccc(C)cc2nc1Cl (stereo not drawn)	-15	-12	-15	-4	-12	9	·
Nc1nc(Nc2ccccc2)nc2ccccc12	·	25	28	42*	13	5	38*
COc1cc2c(cc1OC)CN(c1ccc([N+](=O)[O-])cc1C#N)CC2	-4	5	7	3	23	11	·
Cc1ccccc1OCC(=O)NNC(=O)c1cc(S(=O)(=O)N2CCOCC2)ccc1N1CCCC1	12	4	-3	-19	-16	18	·
C=C1CCC[C@]2(C)C[C@H]3OC(=O)C(CN(C)CC(OC)OC)[C@H]3CC12 (stereo partly drawn)	-21	-15	15	42*	25	-3	41*
COc1ccc(-c2noc(C3CCCN(C(=O)CCc4ccccc4)C3)n2)cc1 (stereo not drawn)	·	-33	37	42*	48	8	33*
CC(=O)c1ccc(NC(=S)Nc2cccc3ccccc23)cc1	23	17	29	41*	23	23	22
CN(C)c1ccc(NC(=S)NCC2CCCO2)cc1 (stereo not drawn)	-21	8	-2	10	7	1	·
N/C(=N\OC(=O)c1cc(Cl)ccc1Cl)c1cccnc1	-27	-22	21	41*	-5	6	25
CCOC(=O)c1cnc2c(OC)cccc2c1N1CCN(c2ccc(OC)cc2)CC1	8	16	4	40*	12	10	17
CC(C)C(C(=O)N1CCN(Cc2ccccc2)CC1)c1ccccc1 (stereo not drawn)	-5	-31	32	50*	35	1	35*
O=C(NCCCCNC(=O)C(F)(F)F)C(F)(F)F	-14	6	4	-1	2	-1	·
COc1ccc(-c2oc3ncnc(NCCN4CCOCC4)c3c2-c2ccc(OC)cc2)cc1	5	12	38	48*	39	28	29*
O=C(CNC(=O)c1ccc(Cl)c([N+](=O)[O-])c1)OC1CCCCC1=O (stereo not drawn)	8	16	7	18	9	-3	·
Cc1nc2ccccc2c(=O)n1NC(=O)c1c(O)c2c(n(CC(C)C)c1=O)CCCC2	0	3	32	37	48	33	·
